# PubChem BioAssay AID1851 (National Center for Advancing Translational Sciences (NCATS), 2009)
# Among all 16,000 compounds or so, about 5,700 (36%) were called active. Not shown: some 24% with an inconclusive outcome. This is one part of the list. A number with no mark means an inactive call. The call rests on the fitted dose curve; in most records, active means well fitted curve in the direction sought with a large enough effect; inconclusive means small, poorly fitted or top-dose-only effect, or effect the other way; inactive means no such curve, though single readings can be large or run the other way.
# Target: Cytochrome P450 1A2 (Homo sapiens) (UniProt P05177)
# Experiment: Cytochrome panel assay with activity outcomes
# Conditions: recombinant CYP, pro-luciferin dealkylation, luminescence, p450-cyp1a2; series mostly up to 57.1 µM; activity, negative = inhibition: at the top concentration
# On the % scale 0 is the no-effect control and ±100 the full control effect.
# Chain of Cytochrome P450 1A2 (Homo sapiens) (P05177 whole entry, looked up): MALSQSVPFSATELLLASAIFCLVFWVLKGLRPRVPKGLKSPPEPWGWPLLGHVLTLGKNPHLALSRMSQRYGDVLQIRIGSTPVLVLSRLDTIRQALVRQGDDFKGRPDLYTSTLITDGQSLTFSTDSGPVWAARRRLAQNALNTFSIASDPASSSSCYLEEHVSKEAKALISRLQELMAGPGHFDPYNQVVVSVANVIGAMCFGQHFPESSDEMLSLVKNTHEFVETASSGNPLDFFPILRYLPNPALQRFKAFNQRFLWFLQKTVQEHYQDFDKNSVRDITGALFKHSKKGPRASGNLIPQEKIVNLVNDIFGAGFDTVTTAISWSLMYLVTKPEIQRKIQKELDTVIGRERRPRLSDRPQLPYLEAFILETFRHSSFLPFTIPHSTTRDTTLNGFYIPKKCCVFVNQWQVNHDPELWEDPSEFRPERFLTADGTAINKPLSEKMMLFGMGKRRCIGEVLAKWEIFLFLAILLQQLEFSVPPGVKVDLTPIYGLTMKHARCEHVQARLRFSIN
SMILES,AC50,"activity, negative = inhibition"
O=c1oc2cc(Oc3ccc(C(F)(F)F)cc3[N+](=O)[O-])ccc2c2c1CCCC2,–,-1.9%
CC(=O)c1c(C(C)=O)c(C)n(NC(=O)c2ccncc2)c1C,–,8.59%
CC1CN(C(=O)c2cc3c(s2)CCC3)CC(C)O1 (stereo not given),12.6 µM (active),–
COc1ccccc1CC(=O)O/N=C(\N)Cc1cccc2ccccc12,11.2 µM (active),–
N#Cc1ccc(-c2ccc(F)cc2)nc1Sc1ccccc1,0.891 µM (active),–
Cc1nc(SCc2cccc(Oc3ccccc3)c2)n[nH]1,17.8 µM (active),–
Cc1cnc(CNc2ncncc2-c2ccccc2C#N)cn1,0.251 µM (active),–
COc1ccc(S(=O)(=O)N2CCc3ccccc3C2)cc1OC,–,-29.1%
CCOC(=O)C1=C(C)NC(=O)NC1c1ccoc1 (stereo not given),15.8 µM (active),–
COC(=O)c1c(NC(=O)c2ccco2)sc2c1CCC2,0.891 µM (active),–
COc1ccc2c(c1)OC1=C(C(=O)CCC1)C2C1=C(O)CCCC1=O (stereo not given),7.08 µM (active),–
N[C@@H]1[C@@H]2[C@@H]3C[C@H]4N(CC[C@@]14C(=O)C(=O)O)CC3=CCO[C@@H]2CC(=O)O,–,-16.1% [at 11.4 µM]
COC(=O)C/C=C\[C@@H](C)[C@@H](/C=N\O[C@@H](C)c1cn([C@H]2COC[C@H]2O)nn1)NS(=O)(=O)c1ccc(C)cc1,–,-5.92% [at 11.4 µM]
O=C(O)[C@@H]1Cc2c([nH]c3ccccc23)[C@@H](CCCCO)N1,–,-9.61% [at 2.29 µM]
CC(C)(C[C@@]1(C)NC(=O)NC1=O)OCc1ccccc1,–,-12.1% [at 2.29 µM]
C[C@@H](N)[C@@H](C)Cc1ccccc1,–,-20% [at 11.4 µM]
Cc1cc(C)nc(SCC(=O)N/N=C\c2sccc2C)n1,12.6 µM (active),–
COC(=O)c1ccc(C(NC(=O)c2ccco2)[C@]2(C)C[C@H]2C2CCCCC2)cc1 (stereo not given in full),–,-13.3%
C/C(=N/NC(=O)c1ccc(NC(=O)c2ccc(F)cc2)cc1)c1ccccc1,–,-8.1%
OC(COCC1COc2ccccc2O1)CN1CCc2ccccc2C1 (stereo not given),5.01 µM (active),–
O=C(N/N=C/c1ccc2c(c1)OCO2)/C(=C/c1ccc2c(c1)OCO2)NC(=O)c1ccccc1,–,-28.9%
O=C(NCCCN1CCOCC1)C1COc2ccccc2O1 (stereo not given),–,5.54%
N[C@@H](Cc1ncccn1)C(=O)O,–,-7.74% [at 11.4 µM]
C=CCN1C(=CCO)[C@H]2C[C@H]3[C@@H]1CC[C@@]31c3ccccc3N3C=C4[C@@H]5N(/C=C/2[C@H]31)c1ccccc1[C@]51CC[C@H]2[C@H]1C[C@@H]4/C(=C/CO)N2CC=C,–,-3.83% [at 25.6 µM]

SMILES,AC50,"activity, negative = inhibition"
O=C(O)NCc1ccccc1 (tested in a mixture with another compound),3.16 µM (active),–
CN(C)C(=O)/N=N\C(=O)N(C)C,–,-4.71%
CC(=O)OC[C@@H]1O[C@H](C/C=N\O[C@@H](C)CN2CCCc3nc(C)c(C)cc32)C=C[C@@H]1OC(C)=O,–,-4.85% [at 11.4 µM]
Cc1noc(C)c1-c1nc(N2CCN(C)CC2)c2ccccc2n1,0.316 µM (active),–
CCOC(=O)c1cnc2cc(-c3ccc(C(C)(C)C)cc3)nn2c1N,–,-13.4%
CC1CCN(CC[C@@H]2CCCN2S(=O)(=O)c2cccc(O)c2)CC1,–,-10.4%
c1ccc2c(-n3ccnc3)nc(-c3ccoc3)nc2c1,0.501 µM (active),–
CSc1ccc(NC(=O)NCCCN2CCN(c3ccccc3F)CC2)cc1,2.51 µM (active),–
CS(=O)(=O)N(CC(=O)O)Cc1ccccc1,–,4.38% [at 11.4 µM]
COc1ccccc1CCn1c(=O)c(-c2cccs2)nc2cncnc21,2 µM (active),–
CC(=O)c1cc(CC=C(C)C)c(O)cc1O,3.55 µM (active),–
CN1CCc2nc(N)nc(-c3nc(N)nc4c3CN(C)CC4)c2C1,–,-3.87% [at 2.29 µM]
CCOc1ccc(N(C(C)C(=O)NC(C)CC)S(C)(=O)=O)cc1 (stereo not given),–,-7.41%
NCCSS(=O)(=O)CCN,–,-17.1% [at 2.29 µM]
COc1ccc(NC(=S)N(CCc2nc3cc(C)c(C)cc3[nH]2)Cc2cccnc2)cc1,15.8 µM (active),–
COc1ccc(Cc2nc3ccc(S(=O)(=O)N4CCOCC4)cc3[nH]2)cc1OC,–,-7.49%
N=c1n(CCN2CCOCC2)c2ccccc2n1CC(=O)c1ccc(Cl)c(Cl)c1,1.26 µM (active),–
CO[C@@H]1COC(=O)[C@@H](CCSC)NC(=O)C/C=C\[C@@H](C)COC(=O)CCC[C@H]1C,–,0.608% [at 11.4 µM]
CC(=O)Nc1ccc(NC(=O)c2ccccc2CC[N+](=O)[O-])cc1,–,-12.1%
COc1ccc(-c2nc3cnc(Nc4cccc(OC)c4)nc3n(CCC#N)c2=O)cc1,6.31 µM (active),–
CNc1oc(-c2cccs2)nc1C#N,2.24 µM (active),–
Cc1cccc(NC(=S)N(CCc2nc3cc(C)c(C)cc3[nH]2)Cc2cccnc2)c1,14.1 µM (active),–
COc1cccc(/C=N/Nc2nc(N3CCCC3)nc(N3CCCC3)n2)c1O,2.51 µM (active),–
C#CCCCO/N=C1/C[C@@H](O)[C@@H](O)[C@@H]2[C@@H]3C(=O)N(CCC(=O)OCC)C(=O)[C@H]3CC[C@@H]12,–,-0.481% [at 11.4 µM]

SMILES,AC50,"activity, negative = inhibition"
CN(C)C(=O)c1ccc(-c2ccc3ncnc(NCc4ccccc4)c3c2)cc1,15.8 µM (active),–
C#CCCCO/N=C1/C[C@@H](O)[C@@H](O)[C@@H]2[C@@H]3C(=O)N(C4CCCCC4)C(=O)[C@H]3CC[C@H]12,–,7.63% [at 11.4 µM]
Cc1nc2ccc(NC(=O)Nc3ccnc4cccnc34)cc2o1,1 µM (active),–
O=C(NCC1CCCO1)c1onc(CSc2ccccc2F)c1C(=O)O (stereo not given),–,13.9%
CC(C)(C)NC(=O)CSc1nnc(Cc2ccc3c(c2)OCO3)n1C1CCCCC1,–,-16.8%
C[C@@H]1CC[C@@H]2C(=O)N3[C@@H](CC[C@@H](C)[C@@H]3c3ccc(-c4ccco4)cc3)C(=O)N2[C@H]1c1ccc(-c2ccco2)cc1,–,-4.34% [at 11.4 µM]
CC(C)(C)N(NC(=O)c1ccccc1)C(=O)c1cccc(C(=O)N(NC(=O)c2ccccc2)C(C)(C)C)c1,–,2.94%
CSc1ccc2nnc(-c3cccc(F)c3)n2n1,3.16 µM (active),–
CCOc1ccc(-n2c(N)c(C(=O)NCc3cccnc3)sc2=S)cc1,–,-14.8%
COc1cccc(/C(O)=C2/C(=O)C(=O)N(c3ccccn3)C2c2ccc(OC)c(OC)c2)c1 (stereo not given),–,12%
Cc1ccc(-c2cc(C(F)F)n3ncc(C(=O)Nc4c(C)nn(Cc5c(Cl)cccc5Cl)c4C)c3n2)cc1,–,-19.7%
N#Cc1c(NC(=O)CCN2C(=O)c3ccccc3C2=O)oc(-c2ccccc2)c1-c1ccccc1,2.24 µM (active),–
O=C(c1cc(C(F)(F)F)cc(C(F)(F)F)c1)N1CCC2(CCCN(Cc3nccs3)C2)CC1,–,9.76%
CC(=O)OC[C@@H]1O[C@H](C/C=N\OC[C@@H](O)COCc2ccco2)C=C[C@@H]1OC(C)=O,–,1.52% [at 11.4 µM]
O=C(Nc1cccc(Cl)c1Cl)c1snnc1-c1ccccc1,1.26 µM (active),–
COC(=O)[C@@]1(Cc2ccc(F)cc2)[C@H]2c3cc(C(=O)N(C)C)n(Cc4ccc(C)o4)c3C[C@H]2CN1C(=O)c1ccccc1,–,-12.5%
O=c1c2ccccc2nc2n1CC/C2=C\c1ccccc1[N+](=O)[O-],3.16 µM (active),–
Nc1c2ccccc2nc2c(O)cccc12,6.31 µM (active),–
N#CCCn1c(=O)cnc2cnc(N3CCOCC3)nc21,10 µM (active),–
Cc1cccn2c(/C=N/OCc3cccc(F)c3)c(-c3ccc(Cl)cc3)nc12,2 µM (active),–
O=C(NCc1ccco1)C(c1ccccc1)N(C(=O)Cc1cccs1)c1ccccc1F (stereo not given),–,-14.5%
Cc1noc(C)c1-c1ccc2ncnc(N(C)Cc3ccco3)c2c1,2.51 µM (active),–
Cc1ccc(C)c(C(=N)c2ccccc2Cc2ccccc2)c1,–,-6.82% [at 2.29 µM]
CC(C)Oc1ccc(N2CC(C(=O)OCC(=O)NCc3ccccc3)CC2=O)cc1 (stereo not given),–,-6.35%

SMILES,AC50,"activity, negative = inhibition"
CCOC(=O)CCN1C(=O)[C@H]2[C@H]3[C@H](O)[C@H](O)C/C(=N/OCc4ccccc4)[C@H]3CC[C@@H]2C1=O,–,-13.8% [at 11.4 µM]
CCOC(=O)c1cc(CC)sc1NC(=O)c1cc(OCC)c(OCC)c(OCC)c1,–,-3.4%
O=C1COc2ccccc2CN1,–,-7.55%
COC(=O)c1c(C)[nH]c(C)c1C(=O)c1ccccc1Cc1ccccc1,0.251 µM (active),–
Cn1c(C[C@@H](O)c2nc3ccccc3n2C)nc2ccccc21,–,-2.56% [at 2.29 µM]
C/C(CCN1CCc2nc(-c3ccccc3)c(-c3ccccc3)cc2C1)=N\O[C@@H](C)CN1CCCc2nc(C)c(C)cc21,–,-2.64% [at 11.4 µM]
COc1ccc(CNc2cc(-c3cccnc3)ncn2)c(OC)c1,1.26 µM (active),–
Cc1c(Cl)cccc1NC(=O)CC1NCCNC1=O (stereo not given),–,0.636%
COc1cc(C(=O)NC(=S)Nc2ccc3oc(=O)ccc3c2)cc(OC)c1OC,–,-0.189%
O=C(Nc1cc(Sc2ccccn2)cc([N+](=O)[O-])c1)c1ccc(Cl)cc1,2.51 µM (active),–
N#Cc1ccc(C2=NC(C(F)(F)F)(C(F)(F)F)c3c(n(Cc4ccco4)c(=O)[nH]c3=O)N2)cc1,–,-5.04%
C1=C(CN2CCOCC2)COc2c1cccc2OC[C@@H]1CNCCO1,12.6 µM (active),–
CCCNC(=O)OC[C@@H]1O[C@H](CCO/N=C\[C@@H](C)[C@H](OCc2ccccc2)C(C)C)C=C[C@@H]1Oc1ccc(OC)cc1,–,-5.94% [at 11.4 µM]
CN(C)c1ncc2nc(CCc3ccccc3)c(=O)n(-c3ccccc3)c2n1,0.794 µM (active),–
C[C@@H]1/C=C\CC(=O)OC[C@H](C)C(=O)N[C@@H](Cc2ccccc2)C(=O)OC1,–,-0.511% [at 11.4 µM]
Cc1cnn(-c2ccc3nnc(-c4ccc(Cl)cc4)n3n2)c1,0.398 µM (active),–
COc1cc(C(=O)NCCC(=O)NCc2ccc3c(c2)OCO3)cc(OC)c1OC,20 µM (active),–
C=CCN=C1CC(C)(C)CC(=O)/C1=C(\O)c1ccccc1,–,3.8%
COc1ccc(C2/C(=C(/O)c3ccccc3)C(=O)C(=O)N2c2ccccn2)c(OC)c1 (stereo not given),–,-28.1%
COc1ccccc1CN1C(=O)c2ccncc2C1=O,14.1 µM (active),–
O=C(Nc1ccc(OC(F)(F)F)cc1)c1n[nH]c(Cn2cncn2)n1,0.158 µM (active),–
Cn1c(=O)c2[nH]c(CCS)nc2n(C)c1=O,–,-15.3% [at 11.4 µM]
C/C(CC(=O)Nc1cc(C)ccn1)=N\NC(=O)COc1cccc(C)c1,14.1 µM (active),–
